Results reported in PubChem BioAssay (NCI).
Compounds without any hit were thinned out: in the full panel of roughly 83,000, 20% have a hit.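 Method: cells in 96-well plates; compound added at one concentration; 48 h incubation; percent growth measured; values under 10 scored active.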 Activity calls are given as the source filed them.

Legend:
Test in all cases: NCI-60 one-dose screen, 48 h (100 = growth as untreated, 0 = no growth, -100 = all killed)
Conditions in all cases: 10 µM unless noted
[1] = tested on: HCT-15 colon
[2] = tested on: HT29 colon
[3] = tested on: SNB-75 CNS
[4] = tested on: SNB-19 CNS
[5] = tested on: U251 CNS
[6] = tested on: PC-3 prostate
[7] = tested on: SK-MEL-5 melanoma
[8] = tested on: UACC-62 melanoma
[9] = tested on: SK-MEL-28 melanoma
[10] = tested on: SK-MEL-2 melanoma
[11] = tested on: EKVX NSCLC
[12] = tested on: SN12C renal
[13] = tested on: TK-10 renal
[14] = tested on: ACHN renal
[15] = tested on: CAKI-1 renal
[16] = tested on: A498 renal
[17] = tested on: CCRF-CEM leukemia
[18] = tested on: MOLT-4 leukemia
[19] = tested on: UO-31 renal
[20] = tested on: LOX IMVI melanoma

Measured: growth

O=C(C[n+]1cccc2ccccc21)c1ccc(O)c(O)c1
active: [17] -13.8% | [18] 6.56%
inactive: [1] 20.8% | [2] 40.7% | [3] 66% | [4] 74.5% | [5] 91.1% | [6] 69.9% | [7] 82.7% | [8] 69.7% | [9] 84.7% | [10] 90.8% | [11] 76.8% | [12] 72.4% | [13] 39% | [14] 23.7% | [15] 83.6% | [16] 88.4%

COc1ccccc1/C(C)=N/NC(=O)CSc1nc2ccccc2c(=O)n1Cc1ccc(S(N)(=O)=O)cc1
inactive: [1] 97.6% | [2] 114% | [3] 89.7% | [4] 93.3% | [5] 103% | [6] 111% | [7] 97.5% | [8] 97.4% | [9] 114% | [10] 106% | [11] 85.6% | [12] 102% | [19] 77.3% | [14] 105% | [15] 85.4% | [17] 94.5% | [18] 97%

C/C(=N\NC(=O)CSc1nc2ccccc2c(=O)n1CCc1ccc(S(N)(=O)=O)cc1)c1ccccn1
inactive: [1] 26.8% | [2] 31.5% | [3] 74.5% | [4] 46.6% | [5] 31.8% | [6] 50.7% | [7] 24.9% | [8] 19.5% | [9] 37.6% | [10] 47.2% | [11] 30.5% | [12] 38.5% | [19] 29.8% | [13] 34.5% | [15] 37.6% | [17] 20.6% | [18] 17.7%

CCCCCCNC(=O)Oc1ccc(/C(=C(\C)c2ccccc2)c2ccc(OCCCN(C)C)cc2)cc1
inactive: [1] 25.9% | [3] 86.8% | [4] 80.5% | [5] 67.3% | [6] 79.7% | [7] 92.9% | [8] 56.1% | [9] 88.3% | [10] 92.3% | [11] 91.1% | [12] 80.7% | [19] 57.8% | [13] 91.2% | [14] 97.9% | [15] 94.8% | [17] 77.6% | [18] 62.6%
active: [2] 2.7%

COc1cc(/C=C/c2cc(O)c(C(C)=O)c(O)c2)cc2c1O[C@]1(C)CC[C@@H](O)C(C)(C)[C@H]1C2
active: [3] 7.67%
inactive: [1] 42.8% | [2] 34.9% | [4] 56.4% | [5] 36.1% | [6] 45.2% | [7] 65.2% | [20] 35.1% | [9] 51.4% | [10] 31.4% | [11] 90.7% | [12] 82.5% | [19] 29.7% | [13] 94.7% | [14] 65% | [15] 45% | [17] 37.6% | [18] 20.2%

S=c1cc(S)c2cc(Br)ccc2[nH]1
inactive: [1] 99.8% | [2] 96.9% | [3] 105% | [4] 94.1% | [5] 98.3% | [6] 78.8% | [7] 89% | [20] 95.9% | [9] 98% | [10] 93.9% | [11] 105% | [12] 98.8% | [13] 125% | [14] 90.4% | [15] 101% | [17] 100% | [18] 98.7%

N#C/C(=C\c1c(-c2ccccc2)[nH]c2ccccc12)C(=O)c1ccc(Cl)cc1
active: [3] -4.21% | [7] 1.79% | [16] -3.53% | [17] 2.19%
inactive: [1] 31.1% | [2] 17.3% | [4] 55.3% | [5] 18.6% | [6] 32.9% | [20] 44.4% | [9] 50.9% | [10] 74.6% | [11] 48.8% | [12] 66.7% | [19] 47.3% | [13] 68.3% | [14] 48.9% | [15] 59.6% | [18] 45.9%

C#CCNC(=O)[C@H](Cc1ccccc1)NC(=O)[C@]12CC[C@@H](C(=C)C)[C@@H]1[C@H]1CC[C@@H]3[C@@]4(C)CCC(=O)C(C)(C)[C@@H]4CC[C@@]3(C)[C@]1(C)CC2
inactive: [1] 70.7% | [2] 52.9% | [3] 99.2% | [4] 82.6% | [5] 69.1% | [6] 33% | [7] 78.2% | [20] 75.4% | [9] 98.1% | [10] 86.8% | [11] 79% | [12] 76% | [19] 54% | [13] 65.3% | [14] 75.7% | [17] 65.1% | [18] 46.3%

COC(=O)/C=C1\S/C(=N\NC(=O)c2cc3ccc2/C=C\c2ccc(cc2)/C=C\3)N(c2ccccc2)C1=O
inactive: [3] 45.7% | [4] 39.9% | [5] 15.8% | [7] 69.3% | [9] 82.5% | [10] 87% | [11] 59% | [12] 22.5% | [19] 58.5% | [13] 15.2% | [14] 49.3% | [15] 69.3% | [17] 13%
active: [1] 0.337% | [2] -13.1% | [6] -35.9% | [20] -27.8% | [18] 3.03%
